HepG2 tox = HepG2 cytotoxicity, counter-screen for TGF-b inhibitors | HepG2 CAGA-GFP viability, ATP luminescence, 18 h | Potency, µM (series often up to 46.1 µM), for inactives: top-dose activity change, negative = cytotoxicity, actives largely listed as cytotoxic | 410,000 tested, 0.76% active | AID 588856; further: potency means the concentration at half of the fitted maximal effect
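HepG2 CAGA-GFP cells (1000/well, DMEM with 1% FBS) received compound, then TGF-beta at 500 pg/mL final, and were incubated 18 hours at 37 degrees C. Viability was read by CellTiter-Glo luminescence. Media-only wells were set as complete cell-killing and DMSO as no toxicity.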
TDP1 block = TDP1 (human) enzyme inhibition | recombinant TDP1, AlphaScreen DNA substrate cleavage | Potency, µM (doses to about 130 µM), for the others: at the top dose activity change, negative = inhibition, usual class: inhibitors | 350,000 tested, 0.28% active | AID 485290; further: potency means the concentration at half of the fitted maximal effect; on the % scale 0 is the no-effect control and ±100 the full control effect; nearly all actives have a fitted effect of over 40% in size
Target sequence (Q9NUW8 whole entry, looked up): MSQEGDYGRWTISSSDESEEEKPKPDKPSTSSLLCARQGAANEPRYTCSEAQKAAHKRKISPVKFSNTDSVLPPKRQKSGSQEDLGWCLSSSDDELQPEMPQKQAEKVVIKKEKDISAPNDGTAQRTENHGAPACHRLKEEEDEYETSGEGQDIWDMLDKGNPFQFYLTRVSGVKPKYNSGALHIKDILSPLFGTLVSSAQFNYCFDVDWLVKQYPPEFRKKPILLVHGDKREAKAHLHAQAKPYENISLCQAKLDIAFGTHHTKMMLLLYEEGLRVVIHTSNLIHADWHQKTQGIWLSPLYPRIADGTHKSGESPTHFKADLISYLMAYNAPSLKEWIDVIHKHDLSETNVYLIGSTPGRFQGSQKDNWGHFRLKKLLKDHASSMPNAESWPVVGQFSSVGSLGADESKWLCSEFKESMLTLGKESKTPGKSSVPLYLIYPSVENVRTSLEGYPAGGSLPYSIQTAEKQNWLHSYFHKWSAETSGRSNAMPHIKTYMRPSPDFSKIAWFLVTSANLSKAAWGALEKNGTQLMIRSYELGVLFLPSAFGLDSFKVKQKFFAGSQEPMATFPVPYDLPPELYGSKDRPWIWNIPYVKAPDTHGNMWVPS
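Recombinant human Tdp1 (E. coli-expressed, 1 nM final) preincubated with compounds 15 min at room temperature, then 5'-biotin/3'-phosphotyrosine-FITC DNA substrate (15 nM final) added for 5 min. AlphaScreen beads (10 ug/ml final) added 10 min; cleavage lowers signal.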
TDP1 cell noCPT = qHTS for Inhibitors of human tyrosyl-DNA phosphodiesterase 1 (TDP1): qHTS in cells in absence of CPT; Potency, µM (highest dose often 46.2 µM), without a hit: top-dose activity change, negative = growth inhibition, hits mostly inhibitors; DT40 Tdp1-/- hTDP1 cells, no CPT, ATP luminescence, 48 h; 420,000 tested, 15% active; AID 686978, 2013; further: potency means the concentration at half of the fitted maximal effect; on the % scale 0 is the no-effect control and ±100 the full control effect; nearly all actives have a fitted effect of over 55% in size
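Growth kinetics read by CellTiter-Glo luminescence after ≥48 hr at 37 °C. Cells: DT40 Tdp1-/- stably carrying human TDP1, 400 per well, compound exposure in the absence of CPT (DMSO vehicle).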
IL-1B inflam inh = inflammasome signaling inhibition, IL-1 beta readout | AID 743279 | 360,000 tested, 4.7% active | activity change, % at 57.5 µM | THP-1 LPS/ATP IL-1B secretion, AlphaLISA, 16 h; stronger effect = lower value; in the data active means activity change below about -50%; inconclusive means mostly about -30% to -49%; further: on the % scale 0 is the no-effect control and ±100 the full control effect
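Secreted IL-1B measured by AlphaLISA bead assay after 16 h compound exposure of THP-1 cells; compounds (final up to 57.5 uM) added 1 h before LPS (250 ng/mL) and ATP (1.25 mM) stimulation; lower signal means less secretion.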
DT40 TDP1 CPT = growth inhibition of DT40 Tdp1-/-;hTDP1 cells with camptothecin (screen for TDP1 inhibitors) | chicken DT40 Tdp1-/-;hTDP1 cells + 20 nM CPT, ATP luminescence, 48 h | Potency, µM (series often up to 46.2 µM), without a hit: at the highest dose activity change, negative = growth inhibition, most hits filed as inhibitors | 420,000 tested, 12% active | AID 686979; further: potency means the concentration at half of the fitted maximal effect; on the % scale 0 is the no-effect control and ±100 the full control effect; nearly all actives have a fitted effect of over 55% in size
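Chicken DT40 Tdp1-/- cells complemented with human TDP1, 400 cells/well, exposed to compounds plus 20 nM camptothecin for at least 48 h at 37 C; viability read as ATP content by CellTiter-Glo luminescence.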
TGFb inhibitor = inhibitors of TGF-b signaling. HepG2 CAGA-GFP TGF-b/SMAD3 reporter, GFP fluorescence, 18 h; TGF-beta stimulated, 500 pg/mL final. Potency, µM (doses to about 46.1 µM), for the others: top-dose activity, negative = inhibition, usual class: inhibitors. 410,000 tested, 1.2% active. AID 588855; further: potency means the concentration at half of the fitted maximal effect; on the % scale 0 is the no-effect control and ±100 the full control effect; nearly all actives have a fitted effect of over 65% in size
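Using HEPG2 CAGA-GFP reporter cells at 1000 cells/well, we pinned test compounds, stimulated with recombinant TGF-beta (500 pg/mL final) and measured total well GFP after 18 h.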
* marks the source's active call; other numbers are inactive results. In the library only some 18% were active in any assay of this set; here they are far more common. Unless noted, the call rests on the fitted dose curve; in most records, active means well fitted curve in the direction sought with a large enough effect; inconclusive means small, poorly fitted or top-dose-only effect, or another doubt; inactive means no such curve, though single readings can be large; an effect the other way counts as inactive or inconclusive.

For Cc1nc2ccn(Cc3ccco3)c(=O)c2cc1C(=O)NCc1ccc(Cl)cc1 the results were HepG2 tox -19.8%, TDP1 block 4.5%, TDP1 cell noCPT inconclusive, DT40 TDP1 CPT inconclusive and TGFb inhibitor 10µM*.
For COc1ccccc1C=NNC(=O)NN=Cc1ccccc1OC the results were HepG2 tox -3.5%, TDP1 cell noCPT inconclusive, IL-1B inflam inh -17.4, DT40 TDP1 CPT -13.5% and TGFb inhibitor 4.8%.
For CCOC(=O)N1CCN(C(=O)c2ccccc2NC(C)=O)CC1 the results were HepG2 tox -0.4%, TDP1 block 2.8%, TDP1 cell noCPT 12.6%, IL-1B inflam inh 9.7, DT40 TDP1 CPT 20.0% and TGFb inhibitor 6.7%.
Screening CCCc1nnc(NC(=O)Nc2ccc(OC)cc2)s1 returned HepG2 tox 16.5%, TDP1 block 4.6%, TDP1 cell noCPT -22.3%, IL-1B inflam inh -3.1, DT40 TDP1 CPT -20.1% and TGFb inhibitor 24.8%.
For CCCCn1nc(C(=O)N[C@@H](CCSC)c2nc3ccccc3[nH]2)c2ccccc2c1=O the results were HepG2 tox -22.9%, TDP1 block 5.1%, TDP1 cell noCPT inconclusive, IL-1B inflam inh -21.1, DT40 TDP1 CPT 25.9µM* and TGFb inhibitor inconclusive.
`Cc1cc(-c2ccc(C)c(S(=O)(=O)N(Cc3cccs3)C(C)C)c2)on1` gave HepG2 tox -24.0%, TDP1 block 7.9%, TDP1 cell noCPT inconclusive, DT40 TDP1 CPT inconclusive and TGFb inhibitor 0.0%.
`COCCn1nnnc1CN(Cc1cc2cc(OC)c(OC)cc2[nH]c1=O)C1CCCC1` gave HepG2 tox -18.7%, TDP1 block 4.2%, TDP1 cell noCPT -0.3%, IL-1B inflam inh 0.0, DT40 TDP1 CPT -7.5% and TGFb inhibitor -1.3%.
Screening C[C@H](CO)N1C[C@H](C)[C@@H](CN(C)C(=O)Nc2ccc(C(F)(F)F)cc2)Oc2c(NC(=O)Cc3ccccc3)cccc2C1=O returned HepG2 tox -7.9%, TDP1 block 2.0%, TDP1 cell noCPT -24.3%, IL-1B inflam inh inconclusive, DT40 TDP1 CPT -21.4% and TGFb inhibitor -15.7%.
Screening COCCN(Cc1ccccc1)C(=O)c1cccc(S(=O)(=O)N2CCN(c3ccccc3)CC2)c1 returned HepG2 tox 0.3%, TDP1 block 9.3%, TDP1 cell noCPT 16.4µM*, IL-1B inflam inh -5.5, DT40 TDP1 CPT inconclusive and TGFb inhibitor -25.8%.
`COc1ccc(C(=O)NNC(=S)NC(=O)c2ccc(OC)cc2)cc1` gave HepG2 tox -7.5%, TDP1 cell noCPT inconclusive, IL-1B inflam inh 65.6, DT40 TDP1 CPT 16.4µM* and TGFb inhibitor 1.0%.
`Clc1ccccc1OCCCn1ccnc1` gave HepG2 tox -4.9%, TDP1 cell noCPT -0.5%, IL-1B inflam inh 21.1, DT40 TDP1 CPT -20.1% and TGFb inhibitor -6.7%.
For CCN1CCc2c(sc(N)c2C#N)C1 the results were HepG2 tox 9.6%, TDP1 block 4.1%, TDP1 cell noCPT 23.1µM*, IL-1B inflam inh 14.1, DT40 TDP1 CPT inconclusive and TGFb inhibitor 11.2%.
For CCOC(=O)CCC(=O)NNC(=O)c1ccc(NC(=O)c2ccccc2)cc1 the results were HepG2 tox -8.2%, TDP1 cell noCPT inconclusive, IL-1B inflam inh -8.4, DT40 TDP1 CPT 18.4µM* and TGFb inhibitor -0.2%.
For CCCCc1nn2c(=O)cc(COC(=O)c3ccco3)nc2s1 the results were HepG2 tox -21.4%, TDP1 block 8.4%, TDP1 cell noCPT -2.2%, DT40 TDP1 CPT -16.7% and TGFb inhibitor -16.3%.
Screening Cc1onc(-c2c(Cl)cccc2Cl)c1C(=O)N/N=C(\N)COc1ccc(Cl)cc1 returned HepG2 tox -64.0%, TDP1 block -1.1%, TDP1 cell noCPT 5.17µM*, IL-1B inflam inh 50.3, DT40 TDP1 CPT 5.17µM* and TGFb inhibitor 6.31µM*.
COC(=O)c1ccc(C2NCCc3cc(OC)c(OC)cc32)cc1 (stereo not drawn) was read as HepG2 tox -19.5%, TDP1 cell noCPT inconclusive, IL-1B inflam inh -3.5, DT40 TDP1 CPT -11.5% and TGFb inhibitor -9.9%.
`Cn1cccc1C(=O)N1CCC2(CCCN(c3ncccn3)C2)CC1` gave TDP1 cell noCPT 0.651µM* and DT40 TDP1 CPT inconclusive.
CC1CCCN(S(=O)(=O)c2ccc(N3CCCCS3(=O)=O)cc2)C1 (stereo not drawn) was read as HepG2 tox -31.0%, TDP1 block 1.2%, TDP1 cell noCPT -28.4%, DT40 TDP1 CPT -21.4% and TGFb inhibitor -1.6%.
CCOC(=O)c1ccc(-c2ccc(N3C(c4ccsc4)=Cc4ccc(F)cc4C3c3c[nH]c4ccc(C#N)cc34)cc2)cc1F (stereo not drawn) was read as TDP1 cell noCPT inconclusive, IL-1B inflam inh 48.3 and DT40 TDP1 CPT -22.5%.
COCCOC1CCN(Cc2cn(Cc3ccccc3)nc2-c2cc3ccccc3o2)CC1 was read as HepG2 tox -53.3%, TDP1 block 3.6%, TDP1 cell noCPT 16.4µM*, IL-1B inflam inh -12.7, DT40 TDP1 CPT inconclusive and TGFb inhibitor inconclusive.
Cc1cc(C)cc(-n2c(C)cc(/C=N/NC(=O)CSc3ncccn3)c2C)c1 was read as HepG2 tox -4.3%, TDP1 block 7.8%, TDP1 cell noCPT inconclusive, IL-1B inflam inh 0.9, DT40 TDP1 CPT 25.9µM* and TGFb inhibitor 0.2%.
CCOC(=O)c1cc(CC)sc1NC(=O)Cc1ccsc1 was read as HepG2 tox -35.5%, TDP1 block 4.0%, TDP1 cell noCPT inconclusive, IL-1B inflam inh -6.8, DT40 TDP1 CPT inconclusive and TGFb inhibitor -7.7%.
For Cc1ccc(F)cc1NC(=O)Cn1c(C)cc(C)c(C#N)c1=O the results were HepG2 tox -2.0%, TDP1 block 6.2%, TDP1 cell noCPT 2.1%, DT40 TDP1 CPT 20.6µM* and TGFb inhibitor 19.6%.
Screening O=C(COC(=O)C1C2CC3OC(=O)C1C3C2)Nc1ccc(F)cc1 (stereo not drawn) returned HepG2 tox 14.9%, TDP1 block 1.2%, TDP1 cell noCPT 0.4%, IL-1B inflam inh -2.9, DT40 TDP1 CPT -17.1% and TGFb inhibitor inconclusive.
